In PubChem BioAssay (EPA / NIEHS) one finds outcome and AC50 data, which are given here for eight compounds.

Each structure is given as a SMILES string. Calls of active or inactive are those of the source. The calls were made as follows: active = hit-call score of the fitted dose curve at least 0.9, where 1 is the maximum; inactive = score below 0.9.

Assay [1] in a line: ATG_ISRE_CIS: Attagene CIS-FACTORIAL HepG2 Assay for human Interferon Regulatory Factor 1 (IRF1) binding to an Interferon-Stimulated Response Element (ISRE) (AID 2282948). The settings on record: HepG2 ISRE cis-reporter (Attagene), mRNA transcription readout; actives raise or lower the signal. In short, it runs like this:
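Multiplexed mRNA reporter readout in human liver HepG2 cells: cis-element-driven reporters transfected, compound added for 24 h, transcripts amplified, fluorescently labelled and sized by capillary electrophoresis; curve fitting bidirectional against DMSO.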

The nature of assay [2]: ATG_M_32_CIS: Attagene CIS-FACTORIAL HepG2 Assay for M32 Transcription Factor (Internal Marker) (AID 2282949).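 Also: background control marker of the multiplexed CIS panel rather than a real target.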 Particulars: HepG2 Attagene cis-factorial M32 reporter, mRNA; actives raise or lower the signal. In short, it runs like this: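 HepG2 transfectants (cis-regulated reporter transcription units) dosed 24 h. Reporter mRNA by RT-PCR plus CE, analysed as gain or loss relative to DMSO.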

Assay [3] can be described thus: ATG_M_06_CIS: Attagene CIS-FACTORIAL HepG2 Assay for M06 Transcription Factor (Internal Marker) (AID 2282950). The settings on record: HepG2 Attagene CIS-FACTORIAL M06 internal marker reporter; actives raise or lower the signal. In short, it runs like this: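 Fluorescence-labelled RT-PCR products from cis-promoter reporter units, cut with HpaI and resolved by capillary electrophoresis, give the signal. Cells are human HepG2, dosed for 24 h. Serves as background control, fitted relative to DMSO.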

The target of assay [4] is Hypoxia-inducible factor 1-alpha (Homo sapiens) (UniProt Q16665). As to the kind of experiment: ATG_HIF1a_CIS: Attagene CIS-FACTORIAL HepG2 Assay for human Hypoxia Inducible Factor 1 (HIF1A) (AID 2282951). Particulars: HepG2 Attagene cis-factorial HIF1a reporter transcription; actives raise or lower the signal. In short, it runs like this: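 Measures endogenous transcription-factor activity through cis-regulated reporter mRNA in HepG2. Cells dosed 24 h; transcripts quantified by RT-PCR with 6-FAM-labelled products separated by capillary electrophoresis; DMSO serves as negative control.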
Hypoxia-inducible factor 1-alpha (Homo sapiens), sequence (Q16665 whole entry, looked up): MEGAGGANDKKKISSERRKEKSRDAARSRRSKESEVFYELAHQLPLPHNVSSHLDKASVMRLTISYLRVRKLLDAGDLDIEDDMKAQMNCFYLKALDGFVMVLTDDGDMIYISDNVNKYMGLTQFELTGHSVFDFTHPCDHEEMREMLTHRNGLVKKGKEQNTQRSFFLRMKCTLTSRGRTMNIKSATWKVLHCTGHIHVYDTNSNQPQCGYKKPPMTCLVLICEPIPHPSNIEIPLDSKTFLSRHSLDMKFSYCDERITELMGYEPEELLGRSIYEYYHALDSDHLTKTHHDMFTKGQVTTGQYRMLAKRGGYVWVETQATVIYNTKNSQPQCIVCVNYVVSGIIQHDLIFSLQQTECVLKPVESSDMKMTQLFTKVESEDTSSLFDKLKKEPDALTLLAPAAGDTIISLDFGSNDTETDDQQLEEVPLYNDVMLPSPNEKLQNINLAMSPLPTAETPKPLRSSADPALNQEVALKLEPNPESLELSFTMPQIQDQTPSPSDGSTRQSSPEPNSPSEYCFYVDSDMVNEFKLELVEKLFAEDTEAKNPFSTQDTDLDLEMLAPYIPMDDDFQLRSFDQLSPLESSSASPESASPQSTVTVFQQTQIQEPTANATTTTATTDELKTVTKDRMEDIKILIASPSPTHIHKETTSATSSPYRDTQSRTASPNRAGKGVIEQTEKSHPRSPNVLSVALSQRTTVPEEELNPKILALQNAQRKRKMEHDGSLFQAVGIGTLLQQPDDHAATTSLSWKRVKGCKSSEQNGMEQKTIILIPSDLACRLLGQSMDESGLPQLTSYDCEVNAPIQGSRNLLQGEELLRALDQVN

Assay [5] addresses Hepatocyte nuclear factor 6 (Homo sapiens) (UniProt Q9UBC0). As to the kind of experiment: ATG_HNF6_CIS: Attagene CIS-FACTORIAL HepG2 Assay for human Hepatocyte Nuclear Factor 6 (HNF6) (AID 2282952). The settings on record: HepG2 Attagene cis-factorial HNF6 reporter transcription; actives raise or lower the signal. Put shortly: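 Endogenous factor activity read in transiently transfected HepG2 via promoter-regulated reporter transcripts. RNA harvested 24 h post-dosing, reverse-transcribed, PCR-amplified, FAM-labelled, HpaI-digested and resolved by capillary electrophoresis; fitted in both directions against DMSO.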

Assay [6] deals with Heat shock factor protein 1 (Homo sapiens) (UniProt Q00613). Nature of the assay: ATG_HSE_CIS: Attagene CIS-FACTORIAL HepG2 Assay for human Heat Shock Transcription Factor 1 (HSE) (AID 2282953). Particulars: HepG2 HSE cis-reporter, Attagene RNA transcription; actives raise or lower the signal. Put shortly: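 After a 24 h incubation with test chemical, transfected HepG2 cells were harvested for RNA; reporter transcripts were measured by RT-PCR and capillary electrophoresis. Values reflect gain or loss of signal relative to DMSO.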
Heat shock factor protein 1 (Homo sapiens), sequence (Q00613 whole entry, looked up): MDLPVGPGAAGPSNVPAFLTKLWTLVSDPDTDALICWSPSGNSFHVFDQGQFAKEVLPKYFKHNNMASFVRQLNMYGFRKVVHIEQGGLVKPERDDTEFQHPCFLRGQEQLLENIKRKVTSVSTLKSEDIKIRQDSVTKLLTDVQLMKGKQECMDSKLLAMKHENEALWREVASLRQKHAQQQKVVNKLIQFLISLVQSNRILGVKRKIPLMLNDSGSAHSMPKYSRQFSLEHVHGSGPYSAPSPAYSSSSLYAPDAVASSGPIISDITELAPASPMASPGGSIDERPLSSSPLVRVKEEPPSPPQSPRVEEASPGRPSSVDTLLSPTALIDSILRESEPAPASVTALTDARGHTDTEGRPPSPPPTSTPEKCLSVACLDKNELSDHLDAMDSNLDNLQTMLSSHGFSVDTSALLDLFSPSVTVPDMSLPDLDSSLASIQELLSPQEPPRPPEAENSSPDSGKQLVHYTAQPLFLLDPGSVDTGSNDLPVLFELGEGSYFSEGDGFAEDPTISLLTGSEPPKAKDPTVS

Assay [7] is described as follows: ATG_MRE_CIS: Attagene CIS-FACTORIAL HepG2 Assay for human Metal Responsive Element (MRE) (AID 2282954). Particulars: HepG2 MRE cis-reporter transcription, Attagene multiplex; actives raise or lower the signal. In short, it runs like this: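 Endogenous MRE-dependent transcription read as reporter mRNA in transiently transfected human HepG2 cells at 24 h. RNA reverse-transcribed, PCR-amplified, labelled and resolved by capillary electrophoresis; gain or loss relative to DMSO.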

Assay [8] can be described thus: ATG_PBREM_CIS: Attagene CIS-FACTORIAL HepG2 Assay for human Phenobarbital-responsive Enhancer Module (PBREM) (AID 2282955). Particulars: HepG2 PBREM cis-reporter, Attagene multiplexed transcription; actives raise or lower the signal. In short, it runs like this: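 Fluorescence of labelled reporter cDNA fragments, resolved by capillary electrophoresis, gives mRNA induction in transfected HepG2 cells treated for 24 h; DMSO serves as negative control and baseline.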

In assay [9] the target is Paired box protein Pax-6 (Homo sapiens) (UniProt P26367). Nature of the assay: ATG_Pax6_CIS: Attagene CIS-FACTORIAL HepG2 Assay for human Paired Box 6 (PAX6) (AID 2282956). The settings on record: HepG2 CIS-FACTORIAL PAX6 reporter transcription, RNA readout; actives raise or lower the signal. Put shortly: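 Fluorescent RT-PCR products separated by capillary electrophoresis report PAX6-linked promoter mRNA in HepG2 cells 24 h post-dose. Curves fitted bidirectionally, DMSO as negative control.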
Paired box protein Pax-6 (Homo sapiens), sequence (P26367 whole entry, looked up): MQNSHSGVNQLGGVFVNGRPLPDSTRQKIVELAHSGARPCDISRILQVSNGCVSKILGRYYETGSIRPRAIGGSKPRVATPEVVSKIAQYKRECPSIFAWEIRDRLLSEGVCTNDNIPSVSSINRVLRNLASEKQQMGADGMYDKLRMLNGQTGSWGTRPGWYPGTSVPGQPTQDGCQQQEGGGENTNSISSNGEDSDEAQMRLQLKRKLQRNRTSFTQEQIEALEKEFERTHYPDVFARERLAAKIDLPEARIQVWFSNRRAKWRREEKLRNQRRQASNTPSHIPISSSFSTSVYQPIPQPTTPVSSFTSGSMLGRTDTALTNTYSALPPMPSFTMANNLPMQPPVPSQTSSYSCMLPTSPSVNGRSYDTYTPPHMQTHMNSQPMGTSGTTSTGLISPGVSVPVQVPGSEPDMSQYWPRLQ

The nature of assay [10]: ATG_PXRE_CIS: Attagene CIS-FACTORIAL HepG2 Assay for human Pregnane X Receptor Element (PXRE) (AID 2282957). The settings on record: HepG2 Attagene CIS-FACTORIAL PXRE reporter, mRNA; actives raise or lower the signal. In short, it runs like this: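 Reporter transcripts under endogenous PXR-responsive cis-regulation quantified from total RNA of transfected HepG2 cells 24 h post-dosing, via RT-PCR with fluorescent primer extension and capillary electrophoresis. Gain or loss of signal fitted against DMSO baseline.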

The nature of assay [11]: ATG_RORE_CIS: Attagene CIS-FACTORIAL HepG2 Assay for human RAR-related Orphan Receptor Element (RORE) (AID 2282959). The settings on record: HepG2 Attagene cis-factorial RORE reporter, mRNA; actives raise or lower the signal. In short, it runs like this:
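Cells were HepG2 carrying transfected cis-regulated reporter constructs, dosed for 24 hours. Total RNA was reverse-transcribed and reporter cDNA amplified, fluorescently labeled and sized by capillary electrophoresis. Activity was fitted bidirectionally relative to DMSO.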

A short description of assay [12]: ATG_Sox_CIS: Attagene CIS-FACTORIAL HepG2 Assay for human SRY-box transcription factor (SOX) (AID 2282960). The settings on record: HepG2 Attagene cis-factorial SOX reporter, mRNA; actives raise or lower the signal. In short, it runs like this: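 Transient MRTU transfection of HepG2; 24 h compound incubation; TriZol RNA, oligo(dT) RT, PCR, 6-FAM primer extension, HpaI cut, CE. Bidirectional fit, DMSO = baseline.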

Assay [13] addresses Transcription factor Sp1 (Homo sapiens) (UniProt P08047). As to the kind of experiment: ATG_Sp1_CIS: Attagene CIS-FACTORIAL HepG2 Assay for human Specificity Protein 1 (Sp1) (AID 2282961). The settings on record: HepG2 Sp1 cis-reporter transcription, actives raise or lower the signal. In short, it runs like this:
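Endogenous Sp1 activity was gauged in human liver HepG2 cells bearing transfected reporter units under a cis-regulating promoter. After 24 h dosing, reporter mRNA was quantified by RT-PCR with capillary electrophoresis, and activity fitted bidirectionally versus DMSO.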

The nature of assay [14]: ATG_SREBP_CIS: Attagene CIS-FACTORIAL HepG2 Assay for human Sterol Regulatory Element Binding (SREBP) (AID 2282962). The settings on record: HepG2 Attagene cis-factorial SREBP reporter, mRNA; actives raise or lower the signal. Put shortly:
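Endogenous factor activity is measured in HepG2 through multiplexed reporter units under cis-element control. Following a 24 h incubation, reporter transcripts are reverse-transcribed, PCR-amplified and sized by capillary electrophoresis; activity is fitted in both directions relative to DMSO.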

Assay [15] can be described thus: ATG_TA_CIS: Attagene CIS-FACTORIAL HepG2 Assay for human TA Basal Promoter (AID 2282964). The settings on record: HepG2 Attagene CIS-factorial TA basal promoter reporter; actives raise or lower the signal. In short, it runs like this: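 Multiplexed mRNA reporter assay, HepG2, 24 h. Reporter cDNA amplified, 6-FAM primer-extended, HpaI-cut, CE-sized; DMSO = negative control and baseline.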

Assay [16] in a line: ATG_TCF_b_cat_CIS: Attagene CIS-FACTORIAL HepG2 Assay for human T-Cell-Factor with beta-catenin (TCF/b-cat) (AID 2282965). Particulars: HepG2 TCF/beta-catenin cis-reporter transcription, actives raise or lower the signal. Put shortly:
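Measured: reporter mRNA in HepG2 transiently transfected with cis-promoter reporter units, 24 h after chemical addition. Fitting was bidirectional, DMSO as negative control.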

Assay [17] in a line: ATG_GRE_CIS: Attagene CIS-FACTORIAL HepG2 Assay for human Glucocorticoid Response Elements (GRE) (AID 2282947). Particulars: HepG2 GRE cis-reporter, Attagene multiplex mRNA; actives raise or lower the signal. In short, it runs like this:
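Reporter transcripts read by RT-PCR with capillary electrophoresis fluorescence after a 24 h chemical exposure of HepG2 cells transiently transfected with multiple cis-element reporter units. Gain or loss fitted against DMSO.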

Assay [18] in a line: ATG_PPRE_CIS: Attagene CIS-FACTORIAL HepG2 Assay for human Peroxisome Proliferator-activated Response Element (PPRE) (AID 2282958). Particulars: HepG2 PPRE cis-element reporter, Attagene transcription factor profiling; actives raise or lower the signal. In short, it runs like this: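 Cells are first transfected transiently with the multiplexed reporter library, then dosed for 24 h. Total RNA is reverse-transcribed, amplified, fluorescently end-labeled and HpaI-cut before capillary electrophoresis; activity is fitted bidirectionally against DMSO controls.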

For assay [19], the target named is Signal transducer and activator of transcription 3 (Homo sapiens) (UniProt P40763). As to the kind of experiment: ATG_STAT3_CIS: Attagene CIS-FACTORIAL HepG2 Assay for human Signal Transducer and Activator of Transcription 3 (STAT3) (AID 2282963). Particulars: HepG2, Attagene cis-factorial STAT3 reporter transcription; actives raise or lower the signal. Put shortly: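 Readout is reporter transcript quantified by RT-PCR and capillary electrophoresis, with 6-FAM primer extension and HpaI digestion. Total RNA is taken 24 h after dosing transiently transfected HepG2 carrying cis-regulated reporter units. Bidirectional fit against DMSO.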
Signal transducer and activator of transcription 3 (Homo sapiens), sequence (P40763 whole entry, looked up): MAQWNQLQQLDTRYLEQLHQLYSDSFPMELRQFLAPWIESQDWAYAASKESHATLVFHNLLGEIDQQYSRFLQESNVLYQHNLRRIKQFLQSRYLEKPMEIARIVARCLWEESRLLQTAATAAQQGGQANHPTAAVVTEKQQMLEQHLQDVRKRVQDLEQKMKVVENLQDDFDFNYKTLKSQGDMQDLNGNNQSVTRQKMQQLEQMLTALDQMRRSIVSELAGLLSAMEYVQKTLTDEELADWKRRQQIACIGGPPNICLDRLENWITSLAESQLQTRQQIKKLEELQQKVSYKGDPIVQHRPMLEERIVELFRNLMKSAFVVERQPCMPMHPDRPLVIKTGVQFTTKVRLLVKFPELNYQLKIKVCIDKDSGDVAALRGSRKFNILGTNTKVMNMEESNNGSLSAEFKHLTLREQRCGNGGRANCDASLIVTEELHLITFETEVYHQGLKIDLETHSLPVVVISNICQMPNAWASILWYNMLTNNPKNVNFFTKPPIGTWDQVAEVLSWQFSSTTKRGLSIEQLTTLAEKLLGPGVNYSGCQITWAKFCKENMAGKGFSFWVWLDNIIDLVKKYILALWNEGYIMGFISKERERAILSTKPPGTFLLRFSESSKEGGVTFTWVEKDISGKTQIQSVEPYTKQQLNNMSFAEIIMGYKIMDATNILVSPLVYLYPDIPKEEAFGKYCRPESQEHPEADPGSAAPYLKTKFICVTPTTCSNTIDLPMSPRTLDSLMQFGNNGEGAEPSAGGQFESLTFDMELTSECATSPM

Hepatocyte nuclear factor 6 (Homo sapiens), sequence (Q9UBC0 whole entry, looked up): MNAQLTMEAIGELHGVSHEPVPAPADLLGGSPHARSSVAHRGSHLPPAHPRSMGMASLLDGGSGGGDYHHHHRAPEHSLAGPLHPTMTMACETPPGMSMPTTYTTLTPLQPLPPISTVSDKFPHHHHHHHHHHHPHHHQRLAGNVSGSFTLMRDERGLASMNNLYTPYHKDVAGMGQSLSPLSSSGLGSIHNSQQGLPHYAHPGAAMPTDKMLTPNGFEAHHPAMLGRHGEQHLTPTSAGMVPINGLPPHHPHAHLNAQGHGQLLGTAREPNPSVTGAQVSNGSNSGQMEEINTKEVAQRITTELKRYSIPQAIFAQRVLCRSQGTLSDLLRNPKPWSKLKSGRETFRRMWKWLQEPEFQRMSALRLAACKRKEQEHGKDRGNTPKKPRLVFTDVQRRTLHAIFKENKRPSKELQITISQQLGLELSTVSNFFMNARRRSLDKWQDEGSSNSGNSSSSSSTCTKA
Transcription factor Sp1 (Homo sapiens), sequence (P08047 whole entry, looked up): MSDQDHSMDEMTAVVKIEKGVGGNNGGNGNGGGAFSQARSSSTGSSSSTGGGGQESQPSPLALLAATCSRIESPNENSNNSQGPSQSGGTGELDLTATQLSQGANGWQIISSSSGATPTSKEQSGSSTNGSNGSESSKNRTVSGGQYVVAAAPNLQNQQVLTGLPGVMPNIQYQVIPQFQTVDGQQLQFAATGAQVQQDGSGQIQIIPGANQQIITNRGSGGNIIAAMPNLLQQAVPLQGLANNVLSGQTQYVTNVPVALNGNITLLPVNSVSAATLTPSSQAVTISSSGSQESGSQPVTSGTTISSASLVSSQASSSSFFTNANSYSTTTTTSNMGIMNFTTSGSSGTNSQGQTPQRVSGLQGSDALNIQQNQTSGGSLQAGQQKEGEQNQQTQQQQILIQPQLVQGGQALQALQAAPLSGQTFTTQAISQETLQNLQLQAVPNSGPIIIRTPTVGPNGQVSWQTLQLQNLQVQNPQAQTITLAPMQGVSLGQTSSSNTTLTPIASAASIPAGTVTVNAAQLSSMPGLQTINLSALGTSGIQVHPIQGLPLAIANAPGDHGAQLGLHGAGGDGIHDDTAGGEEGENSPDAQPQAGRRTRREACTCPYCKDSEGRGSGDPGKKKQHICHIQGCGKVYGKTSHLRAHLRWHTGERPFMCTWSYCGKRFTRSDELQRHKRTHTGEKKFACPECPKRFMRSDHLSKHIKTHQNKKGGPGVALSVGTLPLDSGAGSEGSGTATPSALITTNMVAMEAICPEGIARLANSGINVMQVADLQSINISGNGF

For the compound `O=C(Nc1ccc2c(O)c(N=Nc3ccc(N=Nc4ccc(S(=O)(=O)O)cc4)cc3)c(S(=O)(=O)O)cc2c1)c1ccccc1`, the result in assay [1], in assay [2], in assay [3], in [4], in assay [5] and in [6] was inactive. Further, the result in assay [7], in assay [8], in assay [9], in assay [10], in assay [11] and in assay [12] was inactive. In addition, the result in assay [13], in [14], in assay [15] and in assay [16] was inactive.

One may read the AC50 as the concentration giving half of the maximal activity seen. As to `N[C@@H](Cc1cc(I)c(Oc2cc(I)c(O)c(I)c2)c(I)c1)C(=O)O`, the outcome in assay [17], in assay [3], in assay [5], in assay [9], in assay [12] and in assay [13] was inactive. The result in assay [19], in assay [15] and in assay [16] was inactive. Further, the AC50 in assay [4] was 18.9 µM (active); in [7], 27.8 µM (active); in assay [8], 11.2 µM (active); in assay [10] it was 6.42 µM (active); in [18], 22.1 µM (active); in assay [14], 22.7 µM (active).

Turning to `Cc1ccc(-c2ccccc2)cc1`, the call in assay [17], in assay [2], in assay [3], in assay [4], in assay [5] and in assay [6] was inactive. Moreover, the compound was called inactive in assay [7], in assay [8], in assay [18], in [11], in [12] and in [13]. The call in assay [14], in assay [19], in assay [15] and in assay [16] was inactive. In assay [10], the AC50 was 27.3 µM (active).

Take `CCOc1ccccc1O`: the call in assay [1], in assay [2], in assay [3], in [4], in [5] and in assay [6] was inactive. The outcome in assay [7], in [8], in assay [9], in assay [10], in assay [18] and in [11] was inactive. For the same compound, the compound was classed as inactive in [12], in assay [13], in assay [14], in assay [15] and in assay [16].

In the case of `C1=CC2C3C=CC(C3)C2C1` (centres undefined), the compound was called inactive in assay [17], in assay [3], in assay [4], in [5], in assay [6] and in assay [7]. The result in assay [8], in [9], in assay [11], in assay [12], in assay [13] and in assay [14] was inactive. Further, the result in assay [19], in assay [15] and in assay [16] was inactive. The AC50 in assay [10] was 36.3 µM (active).

For the compound `C=CCCC(=O)/C=C/C1C(C)=CCCC1(C)C` (centres undefined), the call in assay [1], in [2], in [3], in assay [4], in assay [5] and in assay [8] was inactive. Moreover, the compound was called inactive in [9], in assay [12], in [13], in assay [19], in [15] and in assay [16]. Moreover, the AC50 was 152 µM (active) in assay [6], 150 µM (active) in assay [7], 1.18 µM (active) in assay [10] and 100 µM (active) in assay [14].

In the case of `CC(C)CC(C)CC(O)CC(C)C` (centres undefined), the compound was classed as inactive in [1], in assay [2], in assay [3], in [4], in assay [5] and in assay [6]. The compound was classed as inactive in assay [7], in assay [8], in assay [9], in [10], in [18] and in [11]. Also, the compound was called inactive in assay [12], in assay [13], in assay [14], in [15] and in assay [16].

Turning to `C=C(C)C(=O)OCC(CC)(COC(=O)C(=C)C)COC(=O)C(=C)C`, the outcome in assay [1], in [2], in [3], in assay [4], in [5] and in assay [7] was inactive. The outcome in assay [8], in [9], in assay [11], in assay [12], in assay [13] and in assay [14] was inactive. For the same compound, the outcome in [19] and in assay [15] was inactive. Moreover, in [10], the AC50 is 10.6 µM (active).
